Measured values: the supplement of paper PMC13380429
Unmarked numbers belong to inactive results.

Tested on: Vero E6 infected with SARS-CoV-2
Experiment: SARS-CoV-2 infection rate relative to infected DMSO; higher = more infection, active = 60 or less
Details: 24 h

SMILES	SARS-CoV-2 infection rate [%]
CCOc1ccccc1-n1c(C(C)N2CCN(C(=O)COc3ccc(Cl)cc3)CC2)nc2ccccc2c1=O (configuration not stated) [erastin] (0.833333 µM)	86
O.O=[Si]=O.O=[Si]=O.O=[Si]=O.O=[Si]=O.[O]=[Mg].[O]=[Mg].[O]=[Mg] (10 µM)	104
Cc1cc(F)c(Nc2ncnc3cc(OCc4ccccc4)ccc23)cc1O (10 µM)	99
C/C(=C\c1ccc(C(=O)O)cc1)c1ccc2c(c1)C(C)(C)CCC2(C)C (10 µM)	102
CCCn1c(=O)[nH]c(=O)c2nc[nH]c21 [enprofylline] (10 µM)	94
CC(=O)N(c1onc(C)c1C)S(=O)(=O)c1ccc(N)cc1 [sulfisoxazole-acetyl] (10 µM)	91
CCC(c1ccccc1)c1c(O)c2ccccc2oc1=O (configuration not stated) [phenprocoumon] (10 µM)	102
CN(C)c1ccc2nc3ccc(=[N+](C)C)cc-3sc2c1 [methylene-blue] (0.833333 µM)	104
CC(C)(C)NCC(O)c1cc(Cl)c(N)c(Cl)c1 (configuration not stated) [clenbuterol] (10 µM)	110
Oc1ncnc2[nH]ncc12 [allopurinol] (10 µM)	108
CN(C)C(=N)NCCC[C@H](N)C(=O)O [asymmetrical-dimethylarginine] (10 µM)	95.5
CCn1nc(C(=O)O)c(=O)c2cc3c(cc21)OCO3 [cinoxacin] (10 µM)	104
